The values below come from PubChem BioAssay.

The source made the active and inactive calls.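 The calls were made as follows: active = normalized viability below 100% at a tested concentration; inactive = the rest.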

The assay in a line: drug combination growth inhibition, ovarian cancer – cell-based, oncology-focused library, rucaparib conditional, profiling panel (AID 1508598). Particulars: patient-derived ovarian cancer cells, CellTiter-Glo viability, 144 h; at 0.0781 µM; OCI-P5x cells; without rucaparib; hits give low values. A general note: In ATP-based viability assays light output follows the ATP content of the culture.
In general, viability refers to a read-out of living cells in per cent, often relative to untreated cells. `N[C@@H]1CCCN(c2c(/C=C3\SC(=O)NC3=O)cccc2-c2ccccc2)C1`: the viability was 109% (inactive).

For the molecule `C[C@@H]1C[C@H]2[C@@H]3CCC4=CC(=O)C=C[C@]4(C)[C@]3(F)[C@H](O)C[C@]2(C)[C@]1(O)C(=O)CO`, the viability was 110% (inactive). Consider `Cc1cc2c(C(=O)NC[C@H](C)c3ccccc3)c(O)c(O)cc2c(O)c1-c1c(C)cc2c(C(=O)NC[C@H](C)c3ccccc3)c(O)c(O)cc2c1O`, for which the viability was 95.4% (active). Regarding `Nc1nc(F)nc2c1ncn2[C@H]1O[C@H](CO)[C@@H](O)[C@@H]1O`, the viability was 113% (inactive). As to `COc1cccc2c1C(=O)c1c(O)c3c(c(O)c1C2=O)C[C@@](O)(C(=O)CO)C[C@H]3O[C@H]1C[C@H](N)[C@@H](O)[C@H](C)O1`, the viability is 30.8% (active).

Regarding `C=C1/C(=C/C=C2\CCC[C@@]3(C)[C@H]2CC[C@H]3[C@H](C)/C=C/[C@@H](C)C(C)C)C[C@H](O)C[C@@H]1O`, the viability was 101% (inactive).

For `CO[C@H]1C[C@H]2CC[C@@H](C)[C@@](O)(O2)C(=O)C(=O)N2CCCC[C@H]2C(=O)O[C@H]([C@H](C)C[C@@H]2CC[C@H](OP(C)(C)=O)[C@H](OC)C2)CC(=O)[C@H](C)/C=C(\C)[C@@H](O)[C@@H](OC)C(=O)[C@H](C)C[C@H](C)/C=C/C=C/C=C/1C`, the viability is 60.3% (active).

Regarding `C=CCNC1=C2C[C@@H](C)C[C@H](OC)[C@H](O)[C@@H](C)/C=C(\C)[C@H](OC(N)=O)[C@@H](OC)/C=C\C=C(\C)C(=O)NC(=CC1=O)C2=O`, the viability is 35.9% (active). Turning to `CC[C@]1(O)C[C@@H]2CN(CCc3c([nH]c4ccccc34)[C@@](C(=O)OC)(c3cc4c(cc3OC)N(C=O)[C@@H]3C45CCN4CC=C[C@](CC)([C@H]45)[C@H](OC(C)=O)[C@]3(O)C(=O)OC)C2)C1` (some centres undefined), the viability was 17.4% (active).
